High-throughput results (PubChem BioAssay)
CHO-K1 Ca antag – counter-screen for M1 antagonists: effect in parental CHO-K1 cells. ATP-induced calcium, Fluo-8 fluorescence. inhibition, % at 3 µM. hit rate 0.6% among 360,000. AID 602250;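 active means inhibition above a per-plate cutoff, the plate's mean sample inhibition plus 3 SD, cut at about 24% in these data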
CHRM1 agonist – human M1 muscarinic receptor agonism | AID 588814 | P11229 | hit rate 0.33% among 360,000 | CHO-K1 hM1, Fluo-8 calcium fluorescence, agonist mode; 0% DMSO, 100% acetylcholine EC100 | activation, % at 3 µM;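 active means activation above the run's mean compound activation plus 3 SD, cut at about 16% in these data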;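 further: peak over basal fluorescence ratio within a 140 s kinetic read after compound addition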
Target sequence (P11229 whole entry, looked up): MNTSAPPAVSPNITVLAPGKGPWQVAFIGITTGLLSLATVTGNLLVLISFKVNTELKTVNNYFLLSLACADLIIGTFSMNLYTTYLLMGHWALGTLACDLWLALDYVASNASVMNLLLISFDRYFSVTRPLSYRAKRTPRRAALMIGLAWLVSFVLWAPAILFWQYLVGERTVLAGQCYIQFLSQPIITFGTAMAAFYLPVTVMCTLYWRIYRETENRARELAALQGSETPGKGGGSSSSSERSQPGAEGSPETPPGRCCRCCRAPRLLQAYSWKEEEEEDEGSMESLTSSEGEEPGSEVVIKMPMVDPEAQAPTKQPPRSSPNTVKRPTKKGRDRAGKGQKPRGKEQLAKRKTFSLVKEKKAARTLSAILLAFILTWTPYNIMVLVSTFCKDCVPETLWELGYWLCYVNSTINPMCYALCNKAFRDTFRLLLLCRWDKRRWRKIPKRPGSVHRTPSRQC
CHO-K1 Ca ag – counter-screen for M1 agonists: effect in parental CHO-K1 cells. Fluo-8 calcium fluorescence; scaled to maximal ATP response, vehicle zero. activation, % at 3 µM. hit rate 0.48% among 360,000; in the data active means activation above about 15%;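 further: untransfected CHO-K1 host cells lacking M1 receptor as counterscreen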
M1 PAM parental – M1 PAM counterscreen hit in parental CHO-K1 cells; AID 602247; ATP EC20, Fluo-8 calcium fluorescence; 0% at ATP EC20, 100% at ATP max; hit rate 0.02% among 360,000; activation, % at 3 µM;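 active means activation above the run cutoff, the mean activation of all test compounds plus 3 SD, cut at about 40% in these data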;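 further: peak over basal fluorescence ratio in a 140 s read after ATP addition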
CHRM1 PAM – positive allosteric modulators of human M1 muscarinic receptor; hit rate 0.088% among 360,000; CHO-K1 hM1, Fluo-8 calcium fluorescence, ACh EC20; 0% = ACh EC20, 100% = maximal ACh; AID 588819; activation, % at 3 µM; P11229; in the data active means activation above about 19%, passing the limit was not always enough
CHRM1 antagonist – human CHRM1 antagonism. CHO-K1 hM1, Fluo-8 calcium fluorescence, ACh EC80 antagonist. inhibition, % at 3 µM. hit rate 1.3% among 360,000. AID 588852;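 active means percent inhibition above its own plate's cutoff, namely the mean of that plate's compound wells plus 3 SD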;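 further: peak over basal fluorescence ratio during 140 s after agonist addition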
Of the large screens only hits and unclear results are named; the others gave an inactive call. Compounds with a hit are over-represented: about 2.3% of the library has one in this group of screens.

COc1ccc(NS(=O)(=O)c2ccc(-c3cnc(C4CC4)o3)cc2)cc1OC	CHO-K1 Ca ag 16
CC(OC(=O)c1ccc(S(C)(=O)=O)c([N+](=O)[O-])c1)C(=O)NC1C2CC3CC(C2)CC1C3 (stereo not given)	none
O=C(N1CCc2[nH]c3ccccc3c2C1)C(F)(F)F	CHRM1 agonist 45.7
CN1CCN(c2ccc(NC(=O)c3cccc(S(=O)(=O)N4CCCC4)c3)cc2)CC1	CHRM1 antagonist 47
CC(C)N(CC#CC(O)(c1ccccc1)c1ccccc1)CCO	CHRM1 antagonist 84
COc1ccc(N(CCC#N)S(=O)(=O)c2cccc3nsnc23)cc1	CHRM1 antagonist 25
CN(C)c1ccc(/C=C(\C#N)C(=O)c2ccccc2)cc1	CHO-K1 Ca antag 38, CHRM1 agonist 125, CHO-K1 Ca ag 46, CHRM1 antagonist 76
CCOc1ccc(-c2c(C(=O)N/N=C/c3ccco3)nnn2-c2nonc2N)cc1	CHRM1 agonist 18
Cc1cc2c3c([nH]c2cc1S(=O)(=O)NCc1ccc(CN2CCCCCC2)o1)CC(C)(C)CC3=O	CHRM1 antagonist 52
CCC(=O)N1CCN(c2ccnc3cc(Cl)ccc23)CC1	none
O=C(Cn1cccc1C(=O)c1ccccc1)NCc1ccccc1	none
COc1cc(NC(=S)NC2CC(C)(C)NC(C)(C)C2)c(OC)cc1Cl	CHRM1 agonist 36.3
Cc1ccc(NC(=O)c2ccc(S(=O)(=O)N3CCCCC3)cc2)nc1	none
Nc1c(N(CCC2=CCCCC2)C(=O)COc2ccc(F)cc2Cl)c(=O)[nH]c(=O)n1Cc1ccccc1	none
COc1ccc(C(c2nnnn2-c2ccc3c(c2)OCCO3)N2CCN(C/C=C/c3ccccc3)CC2)cc1 (stereo not given)	CHRM1 antagonist 94
C=CCN(C(=O)CN1CCOCC1)c1nc(C)c(-c2ccccc2)s1	none
CC1CCC(NC(=O)c2cc(S(=O)(=O)N3CCCCC3)ccc2N2CCOCC2)CC1 (stereo not given)	none
O=C(Nc1ccc(N2CCOCC2)cc1)C1(c2ccc(Cl)cc2)CCC1	CHRM1 agonist 16.5
CCO[C@@H]1OC(C(=O)NCc2ccccc2)=C[C@H](c2ccc(Br)cc2)[C@H]1CCCO	CHRM1 antagonist 67.9
CCOC(=O)/C(=C\C=C1/Sc2ccccc2N1CC)C(C)=O	CHRM1 agonist 47, CHO-K1 Ca ag 38
CCc1nnc(NC(=O)CSc2ccc(-c3nc4ccccc4[nH]3)cn2)s1	none
CN(Cc1cn(C)nc1-c1ccc(Oc2ccccc2)cc1)Cc1cnc2ccccn12	CHRM1 antagonist 24
Cc1c(C)c2ccc(OC(C)C(=O)NCCCN3CCOCC3)c(C)c2oc1=O (stereo not given)	none
Cc1cc(NC(=O)COC(=O)C2CC(=O)N(c3cccc(Cl)c3)C2)no1 (stereo not given)	CHRM1 PAM 31
C=CCn1c(C)cc(C(=O)COc2ccc(C)nc2[N+](=O)[O-])c1C	CHO-K1 Ca ag 17
CCCCc1cc2ccccc2c(OCCN(C)C)n1	CHRM1 antagonist 56
CC(C)=CC(=O)N1CCC(n2nccc2NC(=O)CCc2ccccc2)CC1	CHO-K1 Ca antag 40.0
COCCn1nnnc1CN(CCc1ccccc1)Cc1cc2ccc(C)cc2[nH]c1=O	none
NC1=NC(=O)C(=Cc2ccccc2)S1	CHRM1 PAM 27.2
CCc1ccc(-c2cc3c(=O)n(CC(=O)NCCCN4CCN(C)CC4)ncn3n2)cc1	none
O=S(=O)(Nc1nc2ccccc2nc1NCc1ccco1)c1ccccc1	CHO-K1 Ca antag 25
Cc1ccc(S(=O)(=O)N2CCCC(C(=O)NCCc3ccc4c(c3)OCO4)C2)cc1 (stereo not given)	CHO-K1 Ca antag 24
CSc1nsc(SCC(=O)Nc2cccc(NC(C)=O)c2)n1	none
CC(Oc1cc(F)ccc1[N+](=O)[O-])C(=O)Nc1ccc(S(=O)(=O)N2CCCC2)cc1 (stereo not given)	CHRM1 antagonist 72.9
COc1ccccc1C(=O)OCC(=O)NC(C)CCc1ccccc1 (stereo not given)	none
COc1ccc(CNCCC(c2ccc(OC(C)C)cc2)C(C)C)cc1OC (stereo not given)	none
Cc1ccc(C(=O)N/C(=C/c2cccnc2)C(=O)N2CCCCCC2)cc1	CHO-K1 Ca antag 47
CCc1nn(CC(=O)NCCCN2CCN(CC)CC2)c(=O)c2cc3occc3n12	CHRM1 PAM 24.0
CC(C)CCN1C(=O)c2cccc3c(N)ccc(c23)C1=O	CHO-K1 Ca antag 67.0, CHRM1 agonist 151.3, CHO-K1 Ca ag 152.2, CHRM1 antagonist 70.4
Cc1c(CCOC(=O)c2ccccc2)sc[n+]1CC(=O)c1ccc(Br)cc1	CHRM1 antagonist 77
O=C(N/N=C/c1cccc2ccccc12)c1cccnc1	none
Cc1ccc(NC(=O)C2CCN(S(=O)(=O)c3ccc4c(c3)NC(=O)C(C)S4)CC2)cc1C (stereo not given)	none
COc1cccc(CNC(=O)C2CCCN(S(=O)(=O)c3c(C)[nH]c(=O)[nH]c3=O)C2)c1 (stereo not given)	none
c1ccc(CNc2ncnc3scc(-c4cccs4)c23)nc1	CHRM1 antagonist 29.5
COC(=O)c1sccc1NC(=O)CC1C(=O)NCCN1C(=O)c1ccc(N(C)C)cc1 (stereo not given)	none
Cc1c(C(=O)CN2CCCC(C)(C)C2)c2ccccc2n1C	none
COc1ccccc1NC(=O)c1cc2cc(Br)ccc2cc1O	CHO-K1 Ca antag 29, CHO-K1 Ca ag 15
Cc1ccccc1OCC(=O)N(Cc1ccc(N(C)C)cc1)C1CCS(=O)(=O)C1 (stereo not given)	none
O=C1CCCN1CCCNc1nc(NCc2cccs2)nc2ccsc12	CHRM1 agonist 69, CHO-K1 Ca ag 56, CHRM1 antagonist 68
N/C(Cc1ccc(Cl)cc1)=N\OC(=O)c1ccccc1	none
O=P(O)(CCc1ccccc1)CN1CCCCC1	none
COc1ccc(CNC(=O)COc2ccc(S(=O)(=O)N3CCOCC3)cc2)cc1	none
CCCCC1(Br)C(=O)N(c2ccccc2)N(c2ccccc2)C1=O	none
Cc1cccc(NC(=O)c2nc[nH]c2C(=O)NCCCCCNC(=O)OC(C)(C)C)c1	none
O=C(Nc1cccc(-c2nc3ccccc3o2)c1)c1ccc(N2C(=O)C3C4C=CC(C4)C3C2=O)cc1 (stereo not given)	CHRM1 antagonist 37
Cc1c(CN2CCCCC2)c(O)n(CCCO)c(=O)c1C#N	CHRM1 antagonist 36.1
O=C(O)CCCCn1c(SCc2cc(=O)n3cc(Cl)ccc3n2)nc2ccsc2c1=O	none
O=C(Nc1ncccc1O)c1ccc(Cl)c(S(=O)(=O)N2CCCCCC2)c1	none
COc1ccc(-n2nc3cc(C)c(NC(C)=O)cc3n2)cc1	CHO-K1 Ca antag 30
COc1ccc(Nc2ncnc3c2c(C)c(C)n3CCO)cc1	none
COc1ccccc1C(=O)C1CCCN(Cc2cccc3nccnc23)C1 (stereo not given)	CHRM1 antagonist 45
